Laboratory results taken from the supplement of paper PMC10849652.
Targets with a hit are over-represented here; the source holds about 7,900 in all. About 0.6% of all pairs of compound and target were hits.

Tests used:
Test in all cases: log2 fold change, soluble protein after heating vs DMSO (PISA); higher = thermal stabilisation; K562 cells, 10 uM, 30 min; active = over 0.2 and 3.5 SD of the protein, either way, in both replicates (recomputed)
[1] = compound: C1=CC=C(C=C1)[C@H](COC2=CC3=C(C=C2)NC(=O)N3)NC(=O)C4=CC=CN(C4=O)CC5=CC(=C(C=C5)F)F
Summary of the method: (§1)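 Soluble protein was quantified by TMTpro 16plex LC-MS/MS after channel sums were equalised. It was obtained as the supernatant after 21,000xg for 90 min from pooled aliquots of K562 cells (2×10^6 cells/mL, 10 μM compound, 30 min) heated for 3 min across 48°C-58°C and extracted in PBS with 0.5% NP-40 at 4°C. Thermal stability values are relative to control samples and come from duplicates. They are given as log2 fold changes.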

[2] = compound: CC1=C(SC2=C1C(=N[C@H](C3=NN=C(N32)C)CC(=O)N)C4=CC=C(C=C4)Cl)C
Summary of the method: as §1

[3] = compound: CC1=C2C(=CC=C1)N=C(N(C2=O)C3=CC=CC=C3C)CN4C=NC5=C(N=CN=C54)N
Summary of the method: as §1

[4] = compound: Cc1sc2c(c1C)C(c1ccc(Cl)cc1)=N[C@@H](CC(=O)OC(C)(C)C)c1nnc(C)n1-2
Summary of the method: as §1

[5] = compound: c1ccc([C@@H]2C[C@H]2NC2CCNCC2)cc1
Summary of the method: as §1

Measured: log2 fold change

PTK2B (UniProt Q14289)
inactive: [1] -0.105 | [2] -0.098 | [3] 0.194 | [4] 0 | [5] -0.013

PCBP1 (UniProt Q15365)
inactive: [1] -0.045 | [2] 0.047 | [3] 0.048 | [4] -0.03 | [5] 0

PSPC1 (UniProt Q8WXF1)
Chain of UniProt Q8WXF1 (Q8WXF1 whole entry, looked up): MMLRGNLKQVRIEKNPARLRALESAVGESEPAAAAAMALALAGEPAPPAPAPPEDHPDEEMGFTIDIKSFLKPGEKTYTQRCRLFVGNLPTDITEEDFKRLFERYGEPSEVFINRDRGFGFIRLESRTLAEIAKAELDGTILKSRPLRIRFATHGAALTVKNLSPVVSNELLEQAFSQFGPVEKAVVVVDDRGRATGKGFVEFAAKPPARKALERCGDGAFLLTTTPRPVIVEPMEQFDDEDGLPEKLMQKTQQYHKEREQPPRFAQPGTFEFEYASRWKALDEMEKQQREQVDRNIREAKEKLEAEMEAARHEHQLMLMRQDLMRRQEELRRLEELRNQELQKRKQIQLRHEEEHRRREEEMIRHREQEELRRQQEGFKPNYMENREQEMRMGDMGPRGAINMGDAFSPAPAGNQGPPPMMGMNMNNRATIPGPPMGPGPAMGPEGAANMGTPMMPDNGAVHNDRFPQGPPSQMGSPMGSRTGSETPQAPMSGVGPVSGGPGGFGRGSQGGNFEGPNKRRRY
inactive: [1] -0.023 | [2] -0.029 | [3] 0.038 | [4] -0.032 | [5] 0.015

PPP1R12B isoform 6 (UniProt O60237)
inactive: [1] -0.051

PPOX (UniProt P50336)
Chain of UniProt P50336 (P50336 whole entry, looked up): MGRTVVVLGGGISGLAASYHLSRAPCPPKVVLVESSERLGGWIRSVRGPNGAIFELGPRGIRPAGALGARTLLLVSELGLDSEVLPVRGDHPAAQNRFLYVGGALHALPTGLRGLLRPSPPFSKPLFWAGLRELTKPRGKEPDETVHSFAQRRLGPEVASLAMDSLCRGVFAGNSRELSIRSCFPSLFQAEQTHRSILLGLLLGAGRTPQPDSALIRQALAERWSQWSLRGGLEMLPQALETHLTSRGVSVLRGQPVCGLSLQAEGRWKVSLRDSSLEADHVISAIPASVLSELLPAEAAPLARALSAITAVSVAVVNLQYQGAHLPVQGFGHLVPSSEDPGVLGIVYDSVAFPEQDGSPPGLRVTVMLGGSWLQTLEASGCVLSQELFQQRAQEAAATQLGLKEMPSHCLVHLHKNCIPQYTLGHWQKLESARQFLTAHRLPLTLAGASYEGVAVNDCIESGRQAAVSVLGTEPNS
inactive: [1] 0.385 | [2] 0.092 | [3] 0.129 | [4] 0.04 | [5] -0.045

PPP2R5C isoform 5 (UniProt Q13362)
inactive: [1] -0.039 | [2] 0.001 | [3] 0.084 | [4] -0.067 | [5] -0.029

PSMC2 (UniProt P35998)
Chain of UniProt P35998 (P35998 whole entry, looked up): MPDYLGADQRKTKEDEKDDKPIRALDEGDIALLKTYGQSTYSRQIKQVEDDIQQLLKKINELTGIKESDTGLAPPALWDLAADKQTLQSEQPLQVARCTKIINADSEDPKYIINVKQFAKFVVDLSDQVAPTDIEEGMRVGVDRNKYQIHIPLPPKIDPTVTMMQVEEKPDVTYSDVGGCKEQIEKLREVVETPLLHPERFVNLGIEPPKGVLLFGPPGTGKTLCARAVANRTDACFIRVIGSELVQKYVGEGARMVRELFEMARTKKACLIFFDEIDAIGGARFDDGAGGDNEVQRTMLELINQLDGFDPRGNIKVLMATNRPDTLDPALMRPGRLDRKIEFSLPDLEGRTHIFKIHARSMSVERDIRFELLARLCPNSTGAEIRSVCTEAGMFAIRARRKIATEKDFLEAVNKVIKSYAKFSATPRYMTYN
inactive: [1] 0.031 | [2] -0.085 | [3] -0.092 | [4] 0.002 | [5] 0.001

PRIM1 (UniProt P49642)
Chain of UniProt P49642 (P49642 whole entry, looked up): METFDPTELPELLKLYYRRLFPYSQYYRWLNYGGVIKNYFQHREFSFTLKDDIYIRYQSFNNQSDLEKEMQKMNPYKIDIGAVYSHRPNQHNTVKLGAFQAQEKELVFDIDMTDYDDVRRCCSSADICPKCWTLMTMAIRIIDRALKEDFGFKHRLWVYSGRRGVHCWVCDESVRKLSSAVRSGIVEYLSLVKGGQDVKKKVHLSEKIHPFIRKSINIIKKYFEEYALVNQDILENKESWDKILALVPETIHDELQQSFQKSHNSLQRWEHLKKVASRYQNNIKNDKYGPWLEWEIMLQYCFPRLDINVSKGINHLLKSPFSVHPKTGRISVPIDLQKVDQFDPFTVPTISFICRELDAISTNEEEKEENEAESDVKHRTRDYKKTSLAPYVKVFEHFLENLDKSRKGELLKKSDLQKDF
inactive: [1] -0.149 | [2] -0.033 | [3] 0.053 | [4] 0.033 | [5] 0.01

PRKD2 (UniProt M0R346)
inactive: [1] 0.081

POLR2C (UniProt P19387)
inactive: [1] -0.091 | [2] 0.125 | [3] -0.023 | [4] 0.155 | [5] -0.092

PPT1 (UniProt P50897)
Chain of UniProt P50897 (P50897 whole entry, looked up): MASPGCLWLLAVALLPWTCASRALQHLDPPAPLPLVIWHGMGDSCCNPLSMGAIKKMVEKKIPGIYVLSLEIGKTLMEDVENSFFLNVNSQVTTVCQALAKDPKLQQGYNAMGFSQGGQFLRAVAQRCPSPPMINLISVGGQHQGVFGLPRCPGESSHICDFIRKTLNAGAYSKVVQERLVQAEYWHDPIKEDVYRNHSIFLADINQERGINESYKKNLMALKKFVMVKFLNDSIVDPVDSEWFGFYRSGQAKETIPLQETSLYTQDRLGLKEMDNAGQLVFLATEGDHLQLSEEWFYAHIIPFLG
inactive: [1] 0.047 | [2] 0.021 | [3] 0 | [4] -0.003 | [5] -0.003

PUF60 isoform 2 (UniProt Q9UHX1)
inactive: [1] 0.044 | [2] 0.097 | [3] -0.312 | [4] -0.146 | [5] -0.079

PPIL1 (UniProt Q9Y3C6)
Chain of UniProt Q9Y3C6 (Q9Y3C6 whole entry, looked up): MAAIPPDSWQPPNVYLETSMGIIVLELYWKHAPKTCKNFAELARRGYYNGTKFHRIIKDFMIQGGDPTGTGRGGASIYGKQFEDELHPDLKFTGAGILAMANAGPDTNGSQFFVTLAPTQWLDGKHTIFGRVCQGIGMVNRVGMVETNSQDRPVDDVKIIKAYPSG
inactive: [1] -0.046 | [2] 0.012 | [3] 0.021 | [4] 0.032 | [5] -0.052

PDE6D (UniProt O43924)
Chain of UniProt O43924 (O43924 whole entry, looked up): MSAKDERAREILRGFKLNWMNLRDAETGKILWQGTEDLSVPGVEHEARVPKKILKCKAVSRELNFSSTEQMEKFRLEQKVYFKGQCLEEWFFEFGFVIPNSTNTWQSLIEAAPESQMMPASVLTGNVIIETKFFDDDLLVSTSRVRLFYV
inactive: [1] -0.053 | [2] 0.238 | [3] -0.004 | [4] -0.13 | [5] 0.017

PDE2A (UniProt O00408)
Chain of UniProt O00408 (O00408 whole entry, looked up): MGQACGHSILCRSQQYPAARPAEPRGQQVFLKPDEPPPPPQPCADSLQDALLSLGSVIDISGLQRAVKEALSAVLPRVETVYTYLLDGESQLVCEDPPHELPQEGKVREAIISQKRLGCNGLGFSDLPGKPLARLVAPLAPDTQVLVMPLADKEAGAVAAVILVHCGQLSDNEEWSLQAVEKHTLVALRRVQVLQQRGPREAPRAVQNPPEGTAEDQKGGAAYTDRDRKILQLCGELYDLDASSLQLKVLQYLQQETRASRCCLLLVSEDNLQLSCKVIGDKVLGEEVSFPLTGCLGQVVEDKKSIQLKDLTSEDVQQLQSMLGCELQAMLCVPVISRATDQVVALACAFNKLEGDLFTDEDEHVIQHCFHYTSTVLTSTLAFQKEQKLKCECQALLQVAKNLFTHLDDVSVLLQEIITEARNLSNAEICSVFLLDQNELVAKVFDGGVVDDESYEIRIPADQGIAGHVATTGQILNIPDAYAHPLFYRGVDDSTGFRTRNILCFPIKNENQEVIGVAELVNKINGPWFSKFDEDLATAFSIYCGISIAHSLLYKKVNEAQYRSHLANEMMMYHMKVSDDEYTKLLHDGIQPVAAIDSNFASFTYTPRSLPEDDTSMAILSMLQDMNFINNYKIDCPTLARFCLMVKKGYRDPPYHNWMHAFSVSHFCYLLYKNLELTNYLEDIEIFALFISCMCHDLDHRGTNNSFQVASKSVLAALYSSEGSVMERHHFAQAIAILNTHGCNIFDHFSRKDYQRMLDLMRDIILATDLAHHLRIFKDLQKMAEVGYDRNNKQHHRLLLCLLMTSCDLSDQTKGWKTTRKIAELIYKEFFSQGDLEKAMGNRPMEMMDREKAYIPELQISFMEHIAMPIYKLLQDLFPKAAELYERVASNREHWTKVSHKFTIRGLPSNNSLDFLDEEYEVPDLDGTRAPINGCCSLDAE
inactive: [1] 0.079 | [2] 0.08 | [3] 0.16 | [4] -0.024 | [5] 0.065

PPP2R5C isoform 2 (UniProt Q13362)
inactive: [1] -0.065

PLCXD1 (UniProt Q9NUJ7)
inactive: [1] -0.061

PLBD1 (UniProt Q6P4A8)
Chain of UniProt Q6P4A8 (Q6P4A8 whole entry, looked up): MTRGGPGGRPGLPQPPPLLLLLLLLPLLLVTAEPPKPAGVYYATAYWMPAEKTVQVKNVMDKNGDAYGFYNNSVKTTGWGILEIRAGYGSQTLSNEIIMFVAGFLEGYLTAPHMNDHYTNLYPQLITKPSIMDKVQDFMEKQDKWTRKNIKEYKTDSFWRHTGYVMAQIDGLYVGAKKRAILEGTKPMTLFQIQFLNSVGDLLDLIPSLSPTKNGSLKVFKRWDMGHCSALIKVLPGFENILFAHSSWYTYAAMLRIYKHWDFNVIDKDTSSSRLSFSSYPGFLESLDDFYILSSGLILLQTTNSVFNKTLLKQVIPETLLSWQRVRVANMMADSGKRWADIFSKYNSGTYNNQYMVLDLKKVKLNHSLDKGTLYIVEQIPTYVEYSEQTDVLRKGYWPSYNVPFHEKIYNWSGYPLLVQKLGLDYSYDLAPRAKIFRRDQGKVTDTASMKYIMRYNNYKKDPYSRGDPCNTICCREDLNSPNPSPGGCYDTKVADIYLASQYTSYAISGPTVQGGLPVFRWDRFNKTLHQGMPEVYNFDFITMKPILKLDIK
inactive: [1] 0.005 | [2] -0.011 | [3] -0.018 | [4] -0.006 | [5] 0.013

PDSS2 (UniProt Q86YH6)
inactive: [1] -0.066 | [2] 0.052 | [3] 0.085 | [4] 0.005 | [5] 0.094

PYGB (UniProt P11216)
inactive: [1] 0.024 | [2] 0.037 | [3] 0.003 | [4] 0.015 | [5] -0.003

PCNT (UniProt O95613)
inactive: [1] 0.037 | [2] -0.067 | [3] 0.11 | [4] 0.064 | [5] 0.105

PSMC3 (UniProt P17980)
inactive: [1] 0.014 | [2] -0.083 | [3] -0.058 | [4] 0 | [5] 0

PECAM1 (UniProt P16284)
inactive: [1] 0.063 | [2] 0.138 | [3] 0.014 | [4] -0.06 | [5] 0.047

POGLUT1 (UniProt Q8NBL1)
Chain of UniProt Q8NBL1 (Q8NBL1 whole entry, looked up): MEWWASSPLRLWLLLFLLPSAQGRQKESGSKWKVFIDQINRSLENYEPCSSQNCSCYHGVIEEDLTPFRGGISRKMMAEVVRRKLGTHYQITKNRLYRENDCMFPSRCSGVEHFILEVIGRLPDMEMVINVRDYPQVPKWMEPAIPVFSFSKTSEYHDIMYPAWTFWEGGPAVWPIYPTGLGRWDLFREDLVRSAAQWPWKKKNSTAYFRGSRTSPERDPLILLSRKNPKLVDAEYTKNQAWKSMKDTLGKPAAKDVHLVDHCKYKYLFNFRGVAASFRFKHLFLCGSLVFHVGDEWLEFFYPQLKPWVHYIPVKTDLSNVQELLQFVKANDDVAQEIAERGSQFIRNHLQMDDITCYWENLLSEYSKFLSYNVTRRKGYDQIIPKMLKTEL
inactive: [1] 0.039 | [2] -0.041 | [3] 0.082 | [4] 0.07 | [5] 0.015

PPP1CA (UniProt P62136)
inactive: [1] 0.003 | [2] 0.022 | [3] 0.025 | [4] 0.016 | [5] 0.015

PTRHD1 (UniProt Q6GMV3)
Chain of UniProt Q6GMV3 (Q6GMV3 whole entry, looked up): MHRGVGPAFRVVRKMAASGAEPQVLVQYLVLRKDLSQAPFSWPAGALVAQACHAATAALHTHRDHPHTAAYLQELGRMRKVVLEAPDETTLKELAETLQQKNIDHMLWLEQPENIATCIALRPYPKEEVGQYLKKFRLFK
inactive: [1] -0.002 | [2] 0.056 | [3] 0.046 | [4] -0.073 | [5] 0.033

PTGES3 (UniProt Q15185)
Chain of UniProt Q15185 (Q15185 whole entry, looked up): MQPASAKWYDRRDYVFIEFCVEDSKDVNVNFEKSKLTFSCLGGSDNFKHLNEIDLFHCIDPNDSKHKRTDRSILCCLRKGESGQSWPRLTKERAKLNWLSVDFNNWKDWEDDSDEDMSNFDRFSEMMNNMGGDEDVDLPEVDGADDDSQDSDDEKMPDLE
inactive: [1] -0.009 | [2] 0.016 | [3] 0.067 | [4] -0.046 | [5] -0.063
